Measurements reported in PubChem BioAssay AID624330 (Southern Research Specialized Biocontainment Screening …, 2012).
About 2,100 (0.62%) of roughly 340,000 compounds were called active.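 The calls were made as follows: active = first-screen hits whose inhibition reached a set limit at any dose in the follow-up dose series; inconclusive = inhibition above the set first-screen limit but never retested; inactive = the rest.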 Only a sample is shown. Results with a measured potency or affinity are listed apart.

Target: Rac GTPase-activating protein 1 (Homo sapiens) (UniProt Q9H0H5)
Assay: blockers of MgcRacGAP-driven Rac1 GTP hydrolysis – biochemical, ADP Hunter fluorescence, primary and confirmatory, confirmation (AID 624330);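 also: fluorescence reports GDP produced by GAP-driven GTP hydrolysis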
Details: MgcRacGAP-stimulated Rac1 GTP hydrolysis, at 30 µM, active compounds read high, GST-tagged Rac1 F28L mutant substrate

Rac GTPase-activating protein 1 (Homo sapiens), sequence (Q9H0H5 whole entry, looked up): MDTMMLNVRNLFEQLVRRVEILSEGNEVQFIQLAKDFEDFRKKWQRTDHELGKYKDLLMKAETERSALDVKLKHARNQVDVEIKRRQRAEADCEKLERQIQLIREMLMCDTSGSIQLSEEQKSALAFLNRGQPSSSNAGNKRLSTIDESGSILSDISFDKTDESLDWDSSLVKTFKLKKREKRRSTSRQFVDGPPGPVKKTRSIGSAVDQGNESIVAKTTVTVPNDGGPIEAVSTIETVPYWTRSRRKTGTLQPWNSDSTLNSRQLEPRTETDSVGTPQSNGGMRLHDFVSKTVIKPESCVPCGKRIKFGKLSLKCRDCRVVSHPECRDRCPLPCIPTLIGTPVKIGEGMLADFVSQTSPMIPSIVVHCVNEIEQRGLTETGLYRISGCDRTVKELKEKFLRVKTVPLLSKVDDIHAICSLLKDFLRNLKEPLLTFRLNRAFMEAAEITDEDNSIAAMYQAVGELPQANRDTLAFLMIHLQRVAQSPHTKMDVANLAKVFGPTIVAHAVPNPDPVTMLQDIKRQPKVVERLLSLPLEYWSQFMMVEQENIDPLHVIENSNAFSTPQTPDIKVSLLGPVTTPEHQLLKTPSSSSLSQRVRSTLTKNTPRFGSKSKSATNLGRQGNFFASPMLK

inhibition, inactive:
CCN(CC(=O)Nc1cc(Cl)ccc1C)C(=O)COc1ccccc1F -0.45%
CCCOc1ccc(/C=N/Nc2ccccn2)cc1OC 13.1%
Clc1ccc(/C=N/Nc2ccccn2)cc1 11.1%
Brc1ccc(/C=N/Nc2ccccn2)cc1 10.9%
COc1cc(/C=N/Nc2ccccn2)ccc1OCC(C)C 1.63%
C=CCOc1ccc(/C=N/Nc2ccccn2)cc1OC 9.55%
Cc1ccc(N/N=C/c2ccc(N3CCOCC3)cc2)cc1C 24.2%
C(=N\n1cnnc1)/c1ccc(N2CCOCC2)cc1 8.48%
CCOc1ccc(/C=N/Nc2ccccn2)cc1OC 6.25%
COc1ccccc1-c1nnc(SC)n1C 7.84%
CC(=O)N1N=C(c2ccccc2)CC1c1ccc2c(c1)OCO2 (centres undefined) 13.6%
CC(C)(C)OC(=O)C[C@H]1C/C=C\C[C@@H](CC(=O)NCCO)C(=O)N[C@H](Cc2ccccc2)COC1=O 5.95%
CC1Cc2ccccc2N1S(=O)(=O)c1cnc(Cl)c(Cl)c1 (centres undefined) 6.78%
O=S(=O)(NCC(c1ccc2c(c1)OCO2)N1CCOCC1)c1ccccc1 (centres undefined) 4.31%
O=C(CCCC1=NS(=O)(=O)c2ccccc2N1)NCCc1ccc(Cl)cc1 12.4%
CN(C1CCCCC1)S(=O)(=O)c1ccc(=S)[nH]c1 16.8%
Cc1cccc(COCC(Cc2ccccc2)N2CCN(C(=O)c3cc(Cl)cc(Cl)c3)CCC2=O)c1 (centres undefined) 10.4%
Cc1noc(C)c1COc1ccc(C(=O)N2CCN(c3ccccc3O)CC2)cc1 -2.07%
O=C(Nc1nc2ccc(F)cc2s1)C1CC(=O)N(c2ccc3c(c2)OCCO3)C1 (centres undefined) 3.42%
CC(C)(C)c1ccc(NC(=O)COC(=O)C2CCCC2)cc1 6%
C(=N\Nc1ccccc1)/c1ccc(N2CCOCC2)cc1 11%
COc1cc(/C=N/Nc2ncnc3sc4c(c23)CCC4)ccc1O 6.14%
O=C(N/N=C/c1ccc(N2CCOCC2)cc1)c1ccccn1 3.4%
COc1ccc(/C=N/Nc2ncnc3sc4c(c23)CCCC4)cc1OC 2.22%
Cc1cc2ncn(S(=O)(=O)c3ccc(S(=O)(=O)N4CCCCCC4)cc3)c2cc1C -3.86%
Cn1c(SCC(=O)Nc2ccccc2Cl)nnc1C1CC1 2.31%
COc1ccc([N+](=O)[O-])cc1NS(=O)(=O)c1cc(C(=O)O)ccc1OC -0.88%
C=CCn1c(C)cc(C(=O)COC(=O)C2CC(=O)N(CCc3ccc(OC)c(OC)c3)C2)c1C (centres undefined) 2.85%
COc1ccc(C=O)cc1COc1ccc(Cl)cc1[N+](=O)[O-] 0.45%
CCCCOc1ccc(C(CC(=O)NC)C(=O)O)cc1 (centres undefined) 1.11%
Cc1ccc(NC(=O)c2ccccc2)cc1 8.58%
CN1c2ccccc2C(O)=C(C(=O)Nc2ccccc2)S1(=O)=O 5.83%
O=C(Nc1ccc(-c2ccccc2)cc1)c1ccccc1 10.2%
Cc1ccc(NC(=O)C2=C(O)c3ccccc3N(C)S2(=O)=O)cc1 10.1%
Cc1onc(-c2c(F)cccc2Cl)c1C(=O)N=C(N)N1CCCC1 4.34%
CCOC(=O)C1CCCCN1C(=O)c1oc2c(Cl)cc(C)cc2c1C (centres undefined) -3.11%
CCCCN(C)C(=O)Cc1c(OC)ccc2cc(Br)ccc12 10.7%
COc1ccc(/C=N/n2cncn2)cc1Cn1nc(C)c([N+](=O)[O-])c1C 6.36%
COc1ccc(CN2CCN(C(c3ccc(F)cc3)c3ccc(F)cc3)CC2)c(OC)c1OC 6.11%
Cc1ccc(SCCN2CCN(C)CC2)cc1 -7.97%
CCOc1ccccc1N1CCN(Cc2ccc(OC)c(OC)c2OC)CC1 13.8%
Cc1ccc(SCCN2CCN(CCc3ccccc3)CCC2=O)cc1 12%
COc1ccc(-n2c(SCC(=O)Nc3ccc(Br)cc3)nc(O)cc2=O)cc1 10.3%
O=C(c1ccc(F)cc1)N1CCCC(N2CCN(Cc3ccc4c(c3)OCO4)CC2)C1 (centres undefined) 8.04%
c1ccc(CN2CCC(N3CCN(Cc4ccc5c(c4)OCO5)CC3)CC2)cc1 13.3%
OCCC1CN(Cc2ccncc2)CCN1C1CCCC1 (centres undefined) 5.79%
O=C(c1ccncc1)N1CCN(C2CCCCC2)CC1 19.7%
COCCNC(=O)CC(c1ccccc1)c1ccccc1 10.4%
CCOc1ccc(CN(C)C(=O)CN2C(=O)NC3(CCCc4ccccc43)C2=O)cc1 (centres undefined) 13%
CC(C)(C)NC(=O)C(c1ccccn1)N(C(=O)c1csnn1)C1CCCC1 (centres undefined) 0.77%
O=C(COc1ccc(C(=O)Nc2ccc(Cl)cc2)cc1)NCc1ccccc1 8.5%
Cc1cc(/C=C2/NC(=O)N(Cc3ccccc3F)C2=O)c(C)n1-c1ccccn1 4.33%
COc1ccc(N(C)S(=O)(=O)c2cccc(C(=O)NCC(c3cccs3)N(C)C)c2)cc1 (centres undefined) 5.09%
Cc1cc(C)nc(NC(=O)/C=C/c2ccccc2Cl)c1 9.19%
Cc1cc(C)nc(NC(=O)/C=C/c2ccccc2Cl)n1 6.5%
CC(C)(C)OC(=O)N/N=C/c1ccc(N2CCOCC2)s1 25.5%
O=C(N/N=C/c1ccc(N2CCOCC2)s1)c1ccccc1Br 10%
C(=N\N(c1ccccc1)c1ccccc1)/c1ccc(N2CCOCC2)s1 15.3%
CC(C)NC(=S)N/N=C/c1ccc(N2CCOCC2)cc1 0.94%
CCOC(=O)N/N=C\c1ccc(C)s1 3.68%
C(=N\n1cnnc1)/c1ccc(N2CCOCC2)s1 10.2%
Clc1cccc(N/N=C/c2ccc(N3CCOCC3)cc2)c1 0.9%
O=C(O)c1cc(N/N=C/c2ccc(N3CCOCC3)s2)ccc1Cl 25.9%
Cc1ccccc1S(=O)(=O)N(C)C[C@@H]1OCc2ccccc2-c2c(n(C)c3ccccc23)C(=O)N([C@H](C)CO)C[C@@H]1C 14.2%
COc1ccc(Cl)cc1C(=O)NNC(=O)c1n[nH]c2ccccc12 4.94%
Cc1ccc(S(=O)(=O)/N=C(\Nc2cc(C)on2)c2ccc(Cl)cc2)cc1 8.35%
Cc1cn2c(-c3ccc(Cl)cc3)nnc2s1 -3.08%
O=C(NCc1cccnc1)C(=O)NCC1OCCCN1S(=O)(=O)c1ccc(Cl)cc1 (centres undefined) 1.54%
Cc1cc(=O)cc(C)n1-c1ccc2c(c1)nc(C)n2-c1ccccc1 2.42%
Cc1ccc(S(=O)(=O)N2CCN(C(=O)Cc3ccc4c(c3)OCCO4)CC2)cc1C 6.6%
CCCCc1ccc(NC(=S)NCCc2ccc(F)cc2)cc1 -17.2%
CCOc1ccc(-n2c(-c3ccco3)nc3c(cnn3-c3ccc(C)cc3)c2=O)cc1 2.66%
O=C(CN(Cc1ccco1)S(=O)(=O)c1ccccc1)N/N=C/c1cccc(O)c1 8.45%
Cc1ccc(/C=N/NC(=O)CN(Cc2ccccc2)S(=O)(=O)c2ccc3c(c2)OCCO3)cc1 2.63%
O=C(CN(Cc1ccco1)S(=O)(=O)c1ccccc1)N/N=C/c1ccccc1C(=O)O 8.11%
COc1ccc(/C=N/NC(=O)CN(Cc2ccccc2)S(=O)(=O)c2ccc3c(c2)OCCO3)cc1 7.2%
CN(C)CCCN=Cc1c(-c2ccccc2)[nH]n(-c2nc3ccccc3s2)c1=O 20.7%
O=C(NCc1ccc2c(c1)OCO2)Nc1cccc(Cl)c1 11.9%
COc1ccc(-c2nc3c(Br)c(N)c(Br)cc3o2)cc1 -0.217%
O=C(Oc1ccc2ccc(O)cc2c1)c1ccccc1Cl 18.6%
Clc1ccc2nc3ccccc3cc2c1 2.87%
Nc1ccc2cc3ccccc3cc2c1 17.6%
Nc1cccc(O)c1 18.5%
CCc1ccc(NC(=O)CSc2nc3ccccc3nc2N2CCCCC2)cc1 6.49%
Oc1ccc(/C=N/n2cnn(Cc3ccccc3Cl)c2=S)c(O)c1 8.66%
O=C(Cc1c(F)cccc1Cl)c1ccc(O)cc1O -1.08%
O=C(Cc1ccc(Cl)cc1)c1ccc(O)cc1 9.32%
O=C(Cc1ccc(Cl)cc1)NNc1c(F)c(F)cc(F)c1F 5.43%
CCN1C(=O)C(C(=O)c2ccccc2)SC1=S (centres undefined) 2.79%
CSc1ncnc2c1ncn2CCCN1CCN(Cc2cccc3ccccc23)CC1 18.8%
O=C(Oc1ccccc1C(=O)Nc1ccccc1)c1ccc(Br)c([N+](=O)[O-])c1 14.5%
CC(=O)Nc1ccc(C(=O)OCC(=O)c2ccc(C)c([N+](=O)[O-])c2)cc1 -0.02%
O=C(c1ccc2snnc2c1)N1CCSCC1 12.5%
COc1ccc(OC)c(/C=N/N(C)c2ccccc2)c1 19.4%
CN(/N=C/c1cc(Br)cc(Br)c1O)c1ccccc1 5.13%
CCOc1ccc(/C=N/N(C)c2ccccc2)cc1OC 8.29%
COc1ccc(/C=N/N(c2ccccc2)c2ccccc2)cc1O 10.2%
COc1cc(/C=N/N(c2ccccc2)c2ccccc2)ccc1O 21%
COc1cc(/C=N/S(=O)(=O)c2ccccc2)cc(OC)c1O 9.73%
